# Myeloid diff MLP = induction of myeloid progenitor differentiation, primary screen, cell-based, flow cytometry, MLPCN library; calls only at 10 µM; ER-HoxA9 myeloid progenitors, lysozyme-GFP differentiation; 360,000 compounds, 1% hits; AID 624256, 2012;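 active = normalized GFP-positive differentiation at or above the plate's own cutoff, the solvent-only control mean plus 3 SD; inconclusive = no clear call, values can overlap the other calls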;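 note: cells exposed to compound for four days before flow analysis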
# FAS TE block = FAS thioesterase domain inhibitors, primary screen, biochemical, fluorescence intensity, uHTS; Fatty acid synthase (Homo sapiens), P49327; recombinant FAS-TE, OMFH fluorogenic substrate, fluorescence endpoint; inhibition, % at 15 µM; 360,000 compounds, 0.67% hits;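 active = compounds whose normalised, plate-corrected inhibition of enzyme fluorescence in the single-dose primary screen is 50% or more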;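 note: 0% = DMSO with enzyme and 100% = substrate without enzyme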
# NadD inh = inhibitors of S. aureus NadD, primary screen, biochemical, colorimetric, uHTS; Nicotinate-nucleotide adenylyltransferase NadD (Staphylococcus aureus N315); 360,000 compounds, 0.78% hits; inhibition, % at 20 µM; purified NadD enzyme, colorimetric absorbance read-out; in the data active = inhibition above about 26%
# CendR NRP1 mod = modulators of CendR peptide binding to NRP-1, primary screen, biochemical, fluorescence polarization, uHTS. FAM-RPARPAR peptide binding to NRP-1. inhibition, % at 25 µM. 360,000 compounds, 0.85% hits. AID 602438, 2012;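 active = inhibition or corrected inhibition above about 18%, plus a signal ratio from 0.5 to 1.5, limit read from the data, passing the limit was not always enough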
# Target sequence (O14786 whole entry, looked up): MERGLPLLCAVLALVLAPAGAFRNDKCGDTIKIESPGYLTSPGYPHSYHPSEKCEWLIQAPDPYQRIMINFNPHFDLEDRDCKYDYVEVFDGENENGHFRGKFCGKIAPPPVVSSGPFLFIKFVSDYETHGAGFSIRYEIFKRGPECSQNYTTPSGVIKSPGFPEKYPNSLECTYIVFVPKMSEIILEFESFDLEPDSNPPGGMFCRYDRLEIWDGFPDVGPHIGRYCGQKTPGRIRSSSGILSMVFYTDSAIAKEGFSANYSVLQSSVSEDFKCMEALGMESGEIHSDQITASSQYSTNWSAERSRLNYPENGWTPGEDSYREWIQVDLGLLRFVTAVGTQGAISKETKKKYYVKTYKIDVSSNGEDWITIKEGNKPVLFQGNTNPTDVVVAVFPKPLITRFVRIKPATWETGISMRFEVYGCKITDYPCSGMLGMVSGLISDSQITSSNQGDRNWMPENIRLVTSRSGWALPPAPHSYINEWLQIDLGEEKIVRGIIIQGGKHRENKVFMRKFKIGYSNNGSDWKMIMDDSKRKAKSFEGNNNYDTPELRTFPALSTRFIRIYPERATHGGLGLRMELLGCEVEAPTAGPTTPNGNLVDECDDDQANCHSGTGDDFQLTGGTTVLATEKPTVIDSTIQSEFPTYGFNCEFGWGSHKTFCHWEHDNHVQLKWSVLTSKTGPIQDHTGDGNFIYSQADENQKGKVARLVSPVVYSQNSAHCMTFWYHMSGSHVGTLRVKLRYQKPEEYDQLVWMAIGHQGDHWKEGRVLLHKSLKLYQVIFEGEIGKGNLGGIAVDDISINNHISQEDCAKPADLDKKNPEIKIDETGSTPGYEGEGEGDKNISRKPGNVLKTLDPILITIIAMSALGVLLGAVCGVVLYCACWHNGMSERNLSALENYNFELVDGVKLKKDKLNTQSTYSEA
# CRFBP-R2 block = antagonists of CRF-BP/CRF-R2 complex, primary screen, cell-based, HEK293, calcium dye fluorescence, uHTS; CRF-induced calcium fluorescence; AID 588475, 2011; 350,000 compounds, 0.59% hits; inhibition, % at 11.8 µM;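 active = inhibition of the ligand-induced calcium signal above about 50% at the single tested concentration, limit read from the data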
# An asterisk follows results filed as active; i = inactive; u = inconclusive; x = no result shown; + = active, no number. This is a sample that favours compounds with a hit; in the whole collection about 3.6% have one here.
SMILES,Myeloid diff MLP,FAS TE block,NadD inh,CendR NRP1 mod,CRFBP-R2 block
Cc1cc(=O)oc2cc(OCc3ccccc3)ccc12,+,18.2,-3.1,-5.5,-5.4
CCN(CC(=O)Nc1c(F)cccc1F)C(=O)c1ccc(OC)c(S(=O)(=O)NC2CCCC2)c1,i,-4.3,0.1,-12.9,-8.3
O=C(Nc1ccccc1)c1ccc(N2CCN(c3ccccc3)CC2)c(S(=O)(=O)N2CCOCC2)c1,i,55.7*,13.1,-6.8,-10.3
CN(C)c1ncnc2c1ncn2C1CCCCO1 (stereo not drawn),i,-7.7,-1.4,4.1,6.7
CCn1cc(C(=O)NCc2ccccc2F)c(=O)c2ccc(C)nc21,i,-6.3,-6.3,-5.2,-3.5
Cc1cc(C)n2nc(-c3ccc(F)cc3)cc2n1,i,-6.9,-4.2,2.2,5.0
CN(c1ccccc1)S(=O)(=O)c1ccc2c(c1)oc(=O)n2C,i,-0.4,-1.6,-11.4,58.9*
CCn1nc(C)c(NC(=O)Nc2cccc(Cl)c2Cl)c1C,i,-3.9,-0.6,10.3,52.6*
COc1ccc(NS(=O)(=O)c2ccc(C(=O)N3CCN(c4ccc(F)cc4)CC3)cc2)cc1,i,16.2,3.8,2.5,-14.2
N#Cc1ccc(C(C(=O)NC2CCCCC2)n2c(=O)c(-c3cc4ccccc4[nH]3)nc3ccccc32)cc1 (stereo not drawn),+,x,x,-4.0,x
Cc1cc(NS(=O)(=O)c2cn(C)nc2C)no1,+,-6.6,-7.3,18.2,-1.0
CCN1/C(=C\c2ccc3cc(C)ccc3[n+]2CC)Sc2cc(C)c(C)cc21,u,-34.5,22.4,-226.2,-157.0
O=C(CO)C(O)C(O)C(O)CO (stereo not drawn),+,-3.4,0.7,-0.5,10.2
COc1ccccc1CNC(=O)Cn1c(=O)oc2cc(S(=O)(=O)N3CCCC3)ccc21,i,-6.3,1.2,3.6,4.7
COc1ccc(Cn2c(C)nc3c(c(=O)c4ccccc4n3C)c2=O)cc1,i,-1.7,-0.7,-7.8,-3.6
CC(C)(C)OC(=O)NCCc1n[nH]c(=S)o1,i,0.9,-6.9,27.2*,-4.8
C/C(=N\NC(=O)c1cc([N+](=O)[O-])cc([N+](=O)[O-])c1)c1ccco1,i,2.7,-0.7,25.0*,-7.1
Cc1[nH]c2ccccc2c1SCc1nnc(SCc2ccccc2)n1C,i,2.4,-2.0,4.7,114.5*
O=C(CCSc1nnc2ccccn12)Nc1ccc2c(c1)OCO2,i,-4.9,3.1,22.6*,-38.7
CN1CCN(C(=O)c2ccc3c(=O)n(Cc4ccco4)c(=S)[nH]c3c2)CC1,i,-8.9,-3.1,-10.1,-12.4
Cc1ccc(NNS(=O)(=O)c2ccc(C)cc2)cc1,i,-6.9,7.6,28.1*,-1.8
COc1ccc(Nc2ccccc2N)cc1,+,-3.4,2.7,-90.8,2.3
CC1(C(=O)NS(=O)(=O)c2cccc(Cl)c2)CCN1C(=O)C/C=C/c1ccccc1 (stereo not drawn),i,-8.8,2.6,17.3,x
Cc1ccc(S(=O)(=O)Nc2ccc(-c3ccc4nncn4n3)cc2)cc1,i,7.4,-1.6,11.2,-3.0
N#Cc1c(-c2ccccc2F)cc(C2CC2)nc1SCC(=O)c1cccs1,+,35.4,-3.3,-5.2,14.7
SMILES,Myeloid diff MLP,FAS TE block,NadD inh,CendR NRP1 mod,CRFBP-R2 block
CCN(CC(=O)Nc1ccccc1OC)C(=O)CSCc1ccc(C)cc1,i,2.2,-1.7,-6.0,-16.7
S=c1[nH]nc(-c2cccs2)n1/N=C/c1cn(-c2ccccc2)nc1-c1ccccc1,i,23.8,14.8,-1.7,-20.0
Cc1[nH]c2ccccc2c1SCC(=O)O,i,-7.5,-2.6,-6.6,-1.6
O=C(c1ccc(S(=O)(=O)Cc2ccccc2Cl)c([N+](=O)[O-])c1)N1CCOCC1,u,-3.9,-4.4,17.3*,-5.9
CCCCCNC1=CC(=O)CC(c2ccccc2)C1 (stereo not drawn),i,-5.8,7.1,-0.3,81.3*
Cc1cc(SCC(=O)c2ccccc2)nc(C)n1,i,-3.3,-1.4,26.1*,26.1
CCCCOC(=O)CCn1c(=S)oc2ccccc21,i,13.0,-7.4,53.4*,25.8
CC(CCC(C)C(C)(C)C)[C@@H]1CC[C@H]2C3C[C@H](OS(O)(=S)=S)[C@H]4C[C@H](OS(O)(=S)=S)[C@@H](OS(O)(=S)=S)C[C@]4(C)[C@H]3CC[C@]12C (stereo partly drawn) (tested in a mixture with another compound),i,81.4*,53.0*,35.9*,30.5
Cc1ccccc1CNC(=O)c1ccc(Cl)c([N+](=O)[O-])c1,i,33.5,-4.8,-9.2,28.4
COc1cccc(C(=O)NNC(=O)Cc2cccs2)c1,i,-0.6,-1.5,4.7,-1.0
COc1ccc(CCN2C(=O)c3ccccc3C2c2nnnn2-c2c(C)cccc2C)cc1OC (stereo not drawn),i,-0.7,-5.8,12.2,x
O=C(Nc1ccccc1)c1ccccc1NS(=O)(=O)c1ccc(Cl)s1,i,16.2,-9.7,-20.3,67.7*
Cc1cc(Br)cn2c(Cc3ccccc3)c(-c3cccc(Br)c3)nc12,i,18.1,8.4,-10.0,x
COc1ccc2oc(C(=O)OCC(=O)c3ccc4c(c3)OCCO4)c(C)c2c1,+,20.9,-7.2,7.7,2.0
CN1CCN(c2ccccc2NC(=O)c2ccc(-c3cccc([N+](=O)[O-])c3)o2)CC1,i,29.0,4.6,45.3*,-17.5
O=C(Cc1ccccc1)NCC(=O)N1CCC2(CC1)NCCc1[nH]cnc12,i,-8.6,-8.2,-5.2,-2.3
CCOC(=O)/C(C#N)=C\c1ccc(OC)c(OC)c1,i,-6.4,-9.7,10.3,14.7
CCOc1ccc(CCNC(=O)c2cnc(C)cn2)cc1OCC,i,-3.4,-3.4,-3.3,5.1
Cc1cc(Cl)ccc1NC(=O)c1ccc2c(c1)CCN2S(C)(=O)=O,i,-1.1,-11.5,16.2*,1.1
c1ccc(CNc2ncnc3c2cnn3Cc2ccccc2)cc1,+,-2.8,0.8,-6.4,-51.0
O=C(Nc1nc(-c2ccccc2)cs1)c1cccc([N+](=O)[O-])c1,i,56.9*,4.4,-0.5,-36.0
CCOCCn1c(=NC(=O)c2ccc(S(=O)(=O)N3CCOCC3)cc2)sc2cc(S(N)(=O)=O)ccc21,i,6.7,4.5,-5.2,10.1
Nc1cc(=O)[nH]c(SCC(=O)N2CCN(S(=O)(=O)c3ccc4ccccc4c3)CC2)n1,i,2.7,11.0,-5.3,15.8
COc1ccc(CN2CC(=O)N(c3cccc(Cl)c3)C2=S)cc1OC,i,-13.8,-7.9,12.8,89.6*
COCCN1C[C@@H](CO)O[C@@H](n2cnc3c(NC4CCC4)ncnc32)C1,i,-2.5,-6.4,2.4,x
Cc1ccc2nc(NCCNC(=O)c3ccccc3)c(C#N)cc2c1,+,4.6,-1.6,-24.6,12.1
COC(=O)Cn1cnc(C(=O)Nc2ccc(C)c(C)c2)n1,i,-5.9,0.6,-8.3,-0.1

# Screening results: PubChem BioAssay, several laboratories
